From PubChem BioAssay
ssDAF12 agonist = S. stercoralis DAF-12 nuclear receptor activators, primary screen, cell-based, luminescence, HEK293, GRIP1 co-expression, lit1-tk-luc. Nuclear hormone receptor DAF-12 (Strongyloides stercoralis). HEK293 ssDAF-12/GRIP1 lit1-tk-luc reporter; % of 3 µM dafachronic acid response. activation, % at 6.8 µM. hit rate 1% among 370,000. AID 652126, 2013;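 active = activation above the mean over all tested compounds plus 3 SD, cut at about 0.9% in these data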;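 note: 0% = DMSO-only wells and 100% = 3 µM delta7-dafachronic acid wells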
hcDAF-12 act = H. contortus DAF-12 nuclear receptor activators, primary screen, cell-based, luminescence, HEK293, lit1-tk-luc reporter; activation, % at 6.8 µM; hit rate 1.4% among 370,000; AID 652067, 2013; HEK293 hcDAF-12 lit1-tk-luc reporter; 0% DMSO, 100% Δ7-dafachronic acid;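 active = activation above the mean of all tested compounds plus 3 SD, cut at about 5.5% in these data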;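 note: 100% = response to 3 µM Δ7-dafachronic acid high control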
DAX1 inh-1 = DAX1 (NR0B1) inhibitors, primary screen, cell-based, HEK293, Gal4-DAX1, luciferase luminescence; Nuclear receptor subfamily 0 group B member 1 (Homo sapiens), P51843; hit rate 0.99% among 340,000; HEK293 Gal4-DAX1 luciferase reporter; inhibition, % at 6.75 µM;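 active = inhibition above the mean over all tested compounds plus 3 SD, cut at about 4.2% in these data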;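 note: 0% = DAX1-transfected cells with DMSO and 100% = empty-vector control cells with DMSO; inhibition shows as a rise in luminescence from relieved DAX1 repression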
DAX1 inh-2 = DAX1 (NR0B1) inhibitors on StAR promoter, primary screen, cell-based, luminescence, SF-1 (NR5A1), full-length DAX-1 | inhibition, % at 6.8 µM | hit rate 1.1% among 370,000 | HEK293T StAR-luciferase reporter, SF-1/DAX-1 repression relief;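 active = inhibition above the mean over all tested compounds plus 3 SD, cut at about 3.6% in these data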;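 note: 0% = DAX-1 cells with DMSO and 100% = cells lacking DAX-1 with DMSO; higher inhibition means more luminescence from relief of DAX-1 repression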
hgDAF-12 ag = H. glycines DAF-12 receptor agonists, primary screen, cell-based, luminescence, HEK293, GAL4 fusion, UAS-luciferase; hit rate 1.8% among 370,000; AID 687014, 2013; Nuclear hormone receptor DAF-12 (Heterodera glycines), GAL4 fusion; activation, % at 6.8 µM; HEK293 GAL4-hgDAF12 UAS-luciferase reporter, agonist luminescence; normalized to butyrate control;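 active = activation above a cutoff set at the mean of all screened compounds plus 3 SD, cut at about 10% in these data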;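 note: 0% = DMSO wells and 100% = sodium butyrate wells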
hgDAF12 conf = H. glycines DAF-12 receptor agonists, confirmation, cell-based, luminescence, HEK293, GAL4-LBD fusion; HEK293 GAL4-hgDAF12 luciferase reporter, agonist mode; percent of butyrate response; activation, % at 6.8 µM; hit rate 80% among 3,300; shares compounds with hgDAF-12 ag;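 active = mean activation over triplicate wells above the hit cutoff derived from the earlier primary screen, cut at about 11% in these data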;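 note: 0% = DMSO low control and 100% = 2 mM sodium butyrate high control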
LXR ag 2 = LXR agonists, Gal4 luciferase reporter, confirmation, counter-screen for hgDAF-12 agonist project, cell-based, luminescence, HEK293, H. glycines campaign | shares compounds with hgDAF-12 ag | 24 h | activation, % at 6.8 µM | 3,300 tested, under 10 active | AID 743051, 2013;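 active = mean activation of the triplicate above a set limit carried over from the primary screen, none filed active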
Target sequence (P55055 whole entry, looked up, the tested form may be a part): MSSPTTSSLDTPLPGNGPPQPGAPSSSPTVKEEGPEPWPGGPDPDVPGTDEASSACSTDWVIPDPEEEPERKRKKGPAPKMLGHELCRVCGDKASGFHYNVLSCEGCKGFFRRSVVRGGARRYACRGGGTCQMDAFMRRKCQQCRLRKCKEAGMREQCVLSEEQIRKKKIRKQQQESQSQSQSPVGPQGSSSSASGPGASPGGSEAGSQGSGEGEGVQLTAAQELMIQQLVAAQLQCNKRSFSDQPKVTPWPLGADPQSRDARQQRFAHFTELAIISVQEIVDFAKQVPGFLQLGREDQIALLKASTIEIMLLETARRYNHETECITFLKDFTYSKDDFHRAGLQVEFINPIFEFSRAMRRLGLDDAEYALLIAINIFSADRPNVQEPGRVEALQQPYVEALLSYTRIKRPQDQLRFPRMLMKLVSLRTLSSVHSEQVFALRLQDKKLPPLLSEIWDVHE
Numbers without * were called inactive; . = no result given. Shown are actives, neighbours in structure and some others; about 4.1% of the full set was active somewhere.

SMILES	ssDAF12 agonist	hcDAF-12 act	DAX1 inh-1	DAX1 inh-2	hgDAF-12 ag	hgDAF12 conf	LXR ag 2
O=C(c1ccc(CNS(=O)(=O)c2cccc(Cl)c2)cc1)N1CCCCC1	-1	1	0	-2	1	.	.
O=C(O)Cn1cc(/C=c2/sc3nc4ccccc4n3c2=O)c2ccccc21	0	5.9*	2	3	17*	11*	0
C/C(CCc1ccccc1)=N\NC(=O)c1ccccc1	0	1	1	2	14*	3	0
O=C(Nc1ccc2c(c1)OCO2)Nc1ccc2c(c1)OCO2	1	5	1	4.0*	22*	17*	1
CC(C)(C)N1Cc2nnn(Cc3ccccc3)c2-c2cc(N3CCCC3)ccc2S1(=O)=O	-1	-2	.	-1	-1	.	.
COc1ccc(CN2CN3Cc4cc(F)ccc4C3CS2(=O)=O)cc1 (stereo unspecified)	-2	-2	.	0	1	.	.
COC(=O)C1CN(Cc2cn(Cc3ccc(OC)cc3)nn2)CCS(=O)(=O)N1Cc1ccc(OC)cc1 (stereo unspecified)	-2	-1	.	-1	-1	.	.
O=C(NN=C1C2CC3CC1CC(Cl)(C3)C2)c1cccs1	0	6.3*	5.0*	4.0*	27*	2	0
Brc1ccccc1OCCOc1cccc2cccnc12	-1	0	0	1	-1	.	.
C/C(=N\NC(=O)c1nn(C)cc1Br)c1cccc(NC(=O)C(C)(C)C)c1	0	0	4	1	8	.	.
CCc1nc2ccc(C(=O)NCC3CCCCC3)cn2c1N(CCC(C)C)CCN(C)C	-1	-2	.	0	-1	.	.
Cc1nc(NCCc2ccc(O)cc2)c2nnn(Cc3ccccc3)c2n1	-1	-3	-2	0	-4	.	.
COc1ccc(N=Cc2ccccc2O)cc1	0	3	1	0	2	.	.
CC(C)=CC(=O)Nc1ccc(Br)cc1	-1	3	4	3	16*	15*	1
O=C1NC(c2cccc3ccccc23)Nc2ccccc21 (stereo unspecified)	0	1	-2	1	-3	.	.
CC(C)C(=O)Nc1ccc(NC(=O)c2cc3ccccc3o2)cc1	-1	-1	0	0	0	.	.
O=C(/C=C/c1ccccc1)NCCC1=CCCCC1	-1	-1	0	2	14*	12*	1
CC(C)N(Cc1nccn1C)C(=O)CCc1nnc(CCCc2ccccc2)o1	0	4	1	1	14*	10	0
O=C(c1cc(-c2ccc(O)cc2)on1)N1CCCC1	1	5	2	3	15*	13*	1
COC(=O)c1ccc(N=Nc2ccccc2)cc1	-1	1	0	2	5	.	.
CN(C(=O)c1cccc(COc2ccc(Cl)cc2Cl)c1)c1ccccc1	-1	2	-2	1	13*	13*	1
CC1(Cc2ccccc2Cl)C(=O)Nc2ccc(OC(F)(F)F)cc21 (stereo unspecified)	-1	-3	.	0	0	.	.
C=CS(=O)(=O)N(Cc1nnn(Cc2ccccc2)c1Br)[C@@H](CC(C)C)C(=O)OC	-2	-2	.	-3	-2	.	.
CN1C(=O)[C@@](O)(c2cn(C)c3ccccc23)c2cc(F)ccc21	0	0	.	0	-2	.	.
O=C(NC(=S)Nc1cccc2[nH]ncc12)c1ccccc1	-1	1	0	2	22*	16*	0
SMILES	ssDAF12 agonist	hcDAF-12 act	DAX1 inh-1	DAX1 inh-2	hgDAF-12 ag	hgDAF12 conf	LXR ag 2
CC(c1nc2ccccc2[nH]1)N(C(=O)Cc1csc2ccccc12)c1cccnc1 (stereo unspecified)	-1	0	.	-1	-4	.	.
Cc1ccc(C(O)P(=O)(OCc2ccccc2)c2ccc(N(C)C)cc2)cc1 (stereo unspecified)	-2	0	2	1	0	.	.
CCOC(=O)N/N=C1\CCc2ccccc21	0	4	0	1	15*	8	0
CCCCN(C(=O)c1c(CC)noc1C)c1c(N)n(CCC)c(=O)[nH]c1=O	-1	-1	1	0	-4	.	.
O=C(N/N=C/C1CC=CCC1)c1ccc(Cl)cc1O (stereo unspecified)	1.1*	4	-1	1	16*	0	0
O=C(N/N=C\C=C\c1ccco1)c1cc(-c2ccc3ccccc3c2)n[nH]1	1	4	4	3	16*	7	0
O=C(Cc1ccccc1[N+](=O)[O-])OCC(=O)c1c[nH]c2ccccc12	1	6	2	2	6	.	.
CCC(/C=C1\Sc2ccc(OC)cc2N1CCO)=C\c1sc2ccc(OC)cc2[n+]1CCO	-2	-4	0	-2	1	.	.
O=C(CSc1nnc(-c2ccccc2)n1-c1ccc(Cl)cc1)c1ccc(Cl)cc1	-1	-2	.	0	-3	.	.
CCOC(=O)NN=C1c2ccccc2-c2ccccc21	-2	0	0	0	-1	.	.
CC(C)c1ccc(OCc2cccc(C(=O)N/N=C/c3cccnc3)c2)cc1	1	4	-6	3.9*	21*	18*	1
Cc1ccnc(N=Cc2nc(-c3ccccc3Br)oc2O)c1	1	0	0	2	15*	6	0
COC(=O)c1cnc(SCC(=O)c2ccccc2)n1C	0	6.1*	4	2	15*	14*	1
C/C(=N\NC(=O)c1ccco1)c1ccc(NC(=O)c2ccccc2)cc1	0	1	0	2	14*	6	0
O=C(Oc1ccc2ccc(O)cc2c1)c1ccccc1Cl	0	4	2	1	14*	7	0
COc1cccc(CNc2nc3ccccc3n2C)c1O	1.8*	5	4	2	15*	19*	1
O=C(Nc1ccccc1Br)c1ccc2nccnc2c1	0	2	1	1	15*	11*	0
COc1ccc(-n2c(SCC(=O)Nc3ccc(S(=O)(=O)Nc4nccs4)cc3)nnc2-c2ccccc2)cc1	-1	0	.	0	-1	.	.
